Publication PMC7819943, “Rice protein-binding microarrays: a tool to detect cis-acting elements near promoter regions in rice”
The full ranking holds about 35,000 sequences; the median of “fluorescence intensity (a.u.)” is about 10,000, and the highest 2% start at about 52,000. What follows is part of a selection rich in the highest values, with near analogues and random picks from the rest.

target: T1, OsWOX13 (Oryza sativa, UniProt Q5QMM3 1-267); assay: protein-binding microarray (RPBM); PBS, 2% BSA, 51.3 ng/ul salmon testes DNA, 50 uM zinc acetate, 200 nM TF, 25 C, 1 h; high values mean tight binding; details: protein: recombinant; tags: N-terminal polyhistidine and DsRed monomer fusion (pET32a); label: CyDye5-dUTP incorporated in the synthesized complementary strand; 3' TTTTT single-stranded linker to array surface; dsDNA, one strand shown
T1 sequence: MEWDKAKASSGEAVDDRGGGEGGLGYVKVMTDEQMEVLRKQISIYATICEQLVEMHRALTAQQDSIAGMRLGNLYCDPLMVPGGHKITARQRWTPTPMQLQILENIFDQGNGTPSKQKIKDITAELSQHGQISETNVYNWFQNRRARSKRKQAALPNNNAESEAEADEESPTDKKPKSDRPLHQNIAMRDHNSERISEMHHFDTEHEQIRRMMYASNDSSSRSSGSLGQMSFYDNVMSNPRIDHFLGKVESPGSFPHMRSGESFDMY
Summary of the method: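 Transcription factors were each fused at the N-terminus to a polyhistidine tag plus DsRed and expressed in E. coli BL21-CodonPlus before Ni–NTA purification. Binding to a double-stranded custom Agilent array was carried out with 200 nM protein at 25 °C for 1 h in PBS, 2% BSA, salmon testes DNA and 50 µM zinc acetate. The binding signal is per-feature fluorescence intensity, in arbitrary units, on an Axon 4000B scanner.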

Row | Sequence | binding signal
1 | GAAATAATTAATTAATTTAATTAATTGATTGACACAAGTACGGAGTCACCTAGTGCAG | 65000 fluorescence intensity (a.u.)
2 | TCGAATTTGATCAGTAGCTTAATTATACTTTAGTACTACCCGGAGTCACCTAGTGCAG | 10600 fluorescence intensity (a.u.)
3 | AATTAAATTTTAACTATTAATATTATATTTTATAAATATTCGGAGTCACCTAGTGCAG | 6480 fluorescence intensity (a.u.)
4 | GTGATAATTGCAAAATTAGGAATTATGCAAGGGGTGTAGACGGAGTCACCTAGTGCAG | 49400 fluorescence intensity (a.u.)
5 | AATTGAAATAATTGGAAATTTTCATATTTATATATTAAACCGGAGTCACCTAGTGCAG | 5800 fluorescence intensity (a.u.)
6 | TTGGATTAGAATTTAATTTGAAGACGACATCCATTGGATACGGAGTCACCTAGTGCAG | 28700 fluorescence intensity (a.u.)
7 | GATCGAATTGGTAAATCAAATGTCTCTAAATTCTCTCCATCGGAGTCACCTAGTGCAG | 4550 fluorescence intensity (a.u.)
8 | GAGCTATTGATTGATTGATTGCTGATCGCTTCCAGTTCCACGGAGTCACCTAGTGCAG | 54700 fluorescence intensity (a.u.)
9 | TAAATTGACAAATTCAACCTAGGCCTGGACTTATTTGGCGCGGAGTCACCTAGTGCAG | 57500 fluorescence intensity (a.u.)
10 | TGTTAATCTTGCTGATTTTGTTATTGATTTTAATGCTATGCGGAGTCACCTAGTGCAG | 17300 fluorescence intensity (a.u.)
11 | CCAAAATAAACAACCAAAATTTCGCCGTGTAACTAACTCTCGGAGTCACCTAGTGCAG | 3300 fluorescence intensity (a.u.)
12 | GTAATTGACAACTGACAACCGACAGTTATTGACTCATTCCCGGAGTCACCTAGTGCAG | 54900 fluorescence intensity (a.u.)
13 | TATATTATTTGTCAATCTTATTGTCAACTTATTAATCATCCGGAGTCACCTAGTGCAG | 7160 fluorescence intensity (a.u.)
14 | GTTTAAAGAAATTGATGAAAGAAAAGCTTCATTGTTGGCTCGGAGTCACCTAGTGCAG | 6180 fluorescence intensity (a.u.)
15 | TCCTAATTGTACAATTAATTAAATTAAGTACAGTCCTATGCGGAGTCACCTAGTGCAG | 53000 fluorescence intensity (a.u.)
16 | TTTTGATTTGCCACATTTGCAGTGGCATGGATCCAATTAACGGAGTCACCTAGTGCAG | 15000 fluorescence intensity (a.u.)
17 | GTCCCAATGATTGCCAGCCCCGGTGGACGGGTGTAGAAGCCGGAGTCACCTAGTGCAG | 38100 fluorescence intensity (a.u.)
18 | ACATCATTGACATAATATGATTTAACAACAAACAATTTAGCGGAGTCACCTAGTGCAG | 34800 fluorescence intensity (a.u.)
19 | GAATTAAATGATGTGTGAATAATGGATGGCTAGGATGCAACGGAGTCACCTAGTGCAG | 9780 fluorescence intensity (a.u.)
20 | CTTGATTGACGACCATCTCGTGGTTACCAATTCCATCACCCGGAGTCACCTAGTGCAG | 60000 fluorescence intensity (a.u.)
21 | TTAATTGATTCCATGAAGGTATAATGATACTTTTATGGTACGGAGTCACCTAGTGCAG | 65000 fluorescence intensity (a.u.)
22 | TCTCCAAGATTGATCCGCATCTCCAACTAAACCCTCTCCTCGGAGTCACCTAGTGCAG | 7230 fluorescence intensity (a.u.)
23 | TTCCTTTGATTGATCATGAGGTGGGCTGGGGCTGAGATGGCGGAGTCACCTAGTGCAG | 59400 fluorescence intensity (a.u.)

Row | Sequence | binding signal
24 | ATTTTGAAGTTCCTGTAAGTTGGACATATCTACTGGTTCCCGGAGTCACCTAGTGCAG | 65500 fluorescence intensity (a.u.)
25 | ATTTCTTTAATTAATTAATTAATTAACATATATATCCCTTCGGAGTCACCTAGTGCAG | 60600 fluorescence intensity (a.u.)
26 | AGTACAAATGACGGATTAATTAGGCTTAATAAATTCGTCTCGGAGTCACCTAGTGCAG | 19200 fluorescence intensity (a.u.)
27 | ATTGCGTGCTTGATTAATTAGTTTCTACCAACAATTTCTCCGGAGTCACCTAGTGCAG | 8110 fluorescence intensity (a.u.)
28 | AATAACTAATTGCATAGATTGTGACTAATTTGCGATGCGACGGAGTCACCTAGTGCAG | 55200 fluorescence intensity (a.u.)
29 | GGTTAATTATGCGAAAGAGAATCTTAATCCCAGGGGCTTTCGGAGTCACCTAGTGCAG | 17600 fluorescence intensity (a.u.)
30 | ATTAATAATGTATAATTTATTTTAGTGGTATTAATGTTGTCGGAGTCACCTAGTGCAG | 22400 fluorescence intensity (a.u.)
31 | TGAATGATTGCTCTTGTGCTAAGAGAATAGACTTTATCCCCGGAGTCACCTAGTGCAG | 32000 fluorescence intensity (a.u.)
32 | AATCCATGATTATCACATATTTACTGTAGAACTACATTGTCGGAGTCACCTAGTGCAG | 11200 fluorescence intensity (a.u.)
33 | ACCCTTTCAATCATCCTCCTCCAGCAGAGCAAGCAGCCAACGGAGTCACCTAGTGCAG | 11000 fluorescence intensity (a.u.)
34 | CTTTTAAATGTAGTATAATTATATTATAACTAATAACTAGCGGAGTCACCTAGTGCAG | 18300 fluorescence intensity (a.u.)
35 | GTCCAGGCTTAATTCAATCATTATATGTACATATCTTTGTCGGAGTCACCTAGTGCAG | 6860 fluorescence intensity (a.u.)
36 | GTTGTACCACTGATTGGACTGCCTGCTTACCGATAATTAACGGAGTCACCTAGTGCAG | 24500 fluorescence intensity (a.u.)
37 | CTTAATTAATAGGGTATTAATAACCTCCCTAAAGTCATTGCGGAGTCACCTAGTGCAG | 60200 fluorescence intensity (a.u.)
38 | CCAAACAGATTGAACTCGACGATTGGACGAATACGGCGATCGGAGTCACCTAGTGCAG | 58900 fluorescence intensity (a.u.)
39 | ATAATTGAGTAGATAATCCTTGCAATAATCCGCTCAATAACGGAGTCACCTAGTGCAG | 8180 fluorescence intensity (a.u.)
40 | CGGATCCCATTCAATCATTCATTCATGTCGGATTGATGCCCGGAGTCACCTAGTGCAG | 11800 fluorescence intensity (a.u.)
41 | AGGTGGCCCCATTAATTGATGATGAAATGCAAACCTAAATCGGAGTCACCTAGTGCAG | 9480 fluorescence intensity (a.u.)
42 | ATGATTAATACTTAATTAATTATGTGCGCTCATGGATCACCGGAGTCACCTAGTGCAG | 56400 fluorescence intensity (a.u.)
43 | GAATCTATTAAGCCTAATTAATCCGTTATTATAGCAAATACGGAGTCACCTAGTGCAG | 6470 fluorescence intensity (a.u.)
44 | CATAAATCATTTCTTTTGTTTTCAAACTAAGCATATTTGACGGAGTCACCTAGTGCAG | 4540 fluorescence intensity (a.u.)
45 | TATAATTTAAATTCAAATTTGAATCGGGTATGTAAACTTTCGGAGTCACCTAGTGCAG | 15500 fluorescence intensity (a.u.)
46 | AATATTATTTATATGTAATTACATAAGTAATATGTAATTTCGGAGTCACCTAGTGCAG | 9490 fluorescence intensity (a.u.)
